# According to PMC7862700, “An all-to-all approach to the identification of sequence-specific readers for epigenetic DNA modifications on cytosine”:
# Legend:
# Assay in all cases: DAPPL (digital affinity profiling via proximity ligation, sequencing); 10 mM Tris-HCl pH 7.5, 50 mM NaCl, 1 mM DTT, 4% glycerol, room temperature, 30 min; GST-TFs on glutathione beads, 16-mer random dsDNA library, 0.1% formaldehyde crosslink after washing; high values mean tight binding
# [1] = target: T1, FEV (Homo sapiens, UniProt Q99581 1-238); details: protein: recombinant; tags: N-terminal GST; dsDNA, one strand shown
# T1 sequence: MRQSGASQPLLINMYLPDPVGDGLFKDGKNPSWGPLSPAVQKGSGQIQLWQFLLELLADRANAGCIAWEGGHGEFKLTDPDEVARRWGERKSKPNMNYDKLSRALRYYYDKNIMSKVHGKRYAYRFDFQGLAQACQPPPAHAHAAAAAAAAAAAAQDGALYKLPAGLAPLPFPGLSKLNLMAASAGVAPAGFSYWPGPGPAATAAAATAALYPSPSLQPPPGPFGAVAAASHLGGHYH
# Procedure, shortened: (§1)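 Sequencing on an Illumina NextSeq500 followed washing, crosslinking with 0.1% formaldehyde, proximity ligation (BsaI/T4 ligase, 1 h, 37 °C) and PCR amplification of pools that had been incubated for 30 min at room temperature with 200 nmole of a random double-stranded 16-mer DNA library in Tris/NaCl/DTT/glycerol buffer. Each pool held DNA-barcoded human transcription factors, expressed in yeast as GST fusions and captured on glutathione beads, plus a tag-only sample. Binding signal is a hexamer's read frequency for a factor divided by its frequency in the tag-only sample.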
# [2] = target: ETV5 (Homo sapiens, UniProt P41161 1-510); details: protein: recombinant; tags: N-terminal GST; dsDNA, one strand shown
# Sequence of ETV5 (P41161 whole entry): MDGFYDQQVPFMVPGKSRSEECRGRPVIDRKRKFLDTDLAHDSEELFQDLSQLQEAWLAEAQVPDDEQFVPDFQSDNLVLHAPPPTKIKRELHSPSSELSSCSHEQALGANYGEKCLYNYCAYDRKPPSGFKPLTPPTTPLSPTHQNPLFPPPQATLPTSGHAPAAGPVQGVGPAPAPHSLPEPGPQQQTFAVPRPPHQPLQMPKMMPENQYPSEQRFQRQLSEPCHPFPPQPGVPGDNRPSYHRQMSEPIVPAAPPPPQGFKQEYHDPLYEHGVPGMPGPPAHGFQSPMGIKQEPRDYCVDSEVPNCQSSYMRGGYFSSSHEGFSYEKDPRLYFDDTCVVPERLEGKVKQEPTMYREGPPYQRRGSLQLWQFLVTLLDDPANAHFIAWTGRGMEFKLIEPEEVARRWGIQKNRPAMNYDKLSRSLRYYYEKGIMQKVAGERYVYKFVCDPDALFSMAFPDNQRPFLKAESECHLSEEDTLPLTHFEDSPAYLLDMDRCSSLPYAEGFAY
# Procedure, shortened: as §1
# [3] = target: HSF1 (Homo sapiens, UniProt Q00613 1-529); details: protein: recombinant; tags: N-terminal GST; chain copies: 3; dsDNA, one strand shown
# Sequence of HSF1 (Q00613 whole entry): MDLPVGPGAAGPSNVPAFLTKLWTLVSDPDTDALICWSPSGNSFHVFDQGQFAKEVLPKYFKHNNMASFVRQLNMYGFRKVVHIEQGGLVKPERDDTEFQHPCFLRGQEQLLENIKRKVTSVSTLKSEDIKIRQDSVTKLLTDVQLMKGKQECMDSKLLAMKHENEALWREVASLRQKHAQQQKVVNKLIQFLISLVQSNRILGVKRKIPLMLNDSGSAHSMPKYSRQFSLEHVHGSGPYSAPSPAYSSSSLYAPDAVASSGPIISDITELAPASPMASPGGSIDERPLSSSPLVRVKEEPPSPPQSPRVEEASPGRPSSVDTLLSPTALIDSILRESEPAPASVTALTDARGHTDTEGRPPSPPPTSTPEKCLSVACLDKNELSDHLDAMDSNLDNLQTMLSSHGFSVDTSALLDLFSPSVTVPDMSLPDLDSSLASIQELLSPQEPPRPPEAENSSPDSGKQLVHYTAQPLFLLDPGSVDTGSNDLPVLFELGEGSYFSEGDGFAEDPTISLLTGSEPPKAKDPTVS
# Procedure, shortened: as §1
# [4] = target: T2, SPIC (Homo sapiens, UniProt Q8N5J4 1-248); details: protein: recombinant; tags: N-terminal GST; dsDNA, one strand shown
# T2 sequence: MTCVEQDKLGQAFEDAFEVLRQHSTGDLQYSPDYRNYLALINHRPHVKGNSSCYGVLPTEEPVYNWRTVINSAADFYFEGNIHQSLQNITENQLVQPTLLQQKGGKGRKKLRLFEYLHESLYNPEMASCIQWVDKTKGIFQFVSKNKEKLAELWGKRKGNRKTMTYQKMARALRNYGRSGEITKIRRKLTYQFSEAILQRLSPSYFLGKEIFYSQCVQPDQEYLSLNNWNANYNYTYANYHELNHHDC
# Procedure, shortened: as §1
# [5] = target: ELF4 (Homo sapiens, UniProt Q99607 1-663); details: protein: recombinant; tags: N-terminal GST; dsDNA, one strand shown
# Sequence of ELF4 (Q99607 whole entry): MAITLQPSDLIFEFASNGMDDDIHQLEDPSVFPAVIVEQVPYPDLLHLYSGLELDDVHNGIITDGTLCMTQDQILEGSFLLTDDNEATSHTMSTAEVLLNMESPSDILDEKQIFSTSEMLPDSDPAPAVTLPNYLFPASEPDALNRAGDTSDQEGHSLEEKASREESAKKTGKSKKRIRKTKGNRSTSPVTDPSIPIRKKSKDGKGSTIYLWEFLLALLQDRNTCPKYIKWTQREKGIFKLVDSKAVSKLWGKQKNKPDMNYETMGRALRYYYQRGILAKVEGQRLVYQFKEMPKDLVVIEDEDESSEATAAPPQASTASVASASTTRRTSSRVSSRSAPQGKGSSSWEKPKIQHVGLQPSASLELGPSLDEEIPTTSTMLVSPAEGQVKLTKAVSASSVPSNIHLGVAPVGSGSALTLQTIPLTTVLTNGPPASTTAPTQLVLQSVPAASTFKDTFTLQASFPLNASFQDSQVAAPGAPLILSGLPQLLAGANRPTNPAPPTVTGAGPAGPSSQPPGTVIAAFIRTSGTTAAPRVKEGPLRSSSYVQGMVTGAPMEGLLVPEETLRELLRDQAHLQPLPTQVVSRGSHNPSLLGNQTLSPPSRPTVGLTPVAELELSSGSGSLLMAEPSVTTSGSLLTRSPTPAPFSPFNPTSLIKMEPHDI
# Procedure, shortened: as §1
# [6] = target: T3, ELK4 (Homo sapiens, UniProt P28324-2 1-405); details: protein: recombinant; tags: N-terminal GST; dsDNA, one strand shown
# T3 sequence: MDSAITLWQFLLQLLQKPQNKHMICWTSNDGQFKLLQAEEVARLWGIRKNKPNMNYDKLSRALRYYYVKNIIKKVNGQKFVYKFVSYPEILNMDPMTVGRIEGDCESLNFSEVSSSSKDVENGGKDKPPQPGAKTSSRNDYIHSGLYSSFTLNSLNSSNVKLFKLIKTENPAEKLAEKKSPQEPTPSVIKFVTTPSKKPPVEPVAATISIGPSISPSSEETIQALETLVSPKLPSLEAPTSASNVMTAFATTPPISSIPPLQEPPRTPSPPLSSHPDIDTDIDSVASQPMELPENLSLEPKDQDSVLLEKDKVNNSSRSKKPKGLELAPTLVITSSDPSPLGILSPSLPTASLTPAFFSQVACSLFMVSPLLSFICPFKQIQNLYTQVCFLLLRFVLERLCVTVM
# Procedure, shortened: as §1
# [7] = target: T4, ETV2 (Homo sapiens, UniProt O00321 1-342); details: protein: recombinant; tags: N-terminal GST; dsDNA, one strand shown
# T4 sequence: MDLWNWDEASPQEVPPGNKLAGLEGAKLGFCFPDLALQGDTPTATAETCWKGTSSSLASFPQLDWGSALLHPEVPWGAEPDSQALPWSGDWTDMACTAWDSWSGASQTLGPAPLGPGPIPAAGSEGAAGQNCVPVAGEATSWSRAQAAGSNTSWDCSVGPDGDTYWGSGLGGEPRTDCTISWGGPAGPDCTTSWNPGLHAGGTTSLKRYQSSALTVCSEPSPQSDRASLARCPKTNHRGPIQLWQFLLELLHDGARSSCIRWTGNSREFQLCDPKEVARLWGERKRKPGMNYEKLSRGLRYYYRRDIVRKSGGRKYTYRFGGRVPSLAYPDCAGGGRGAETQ
# Procedure, shortened: as §1
# [8] = target: T5, ELF3 (Homo sapiens, UniProt P78545 1-371); details: protein: recombinant; tags: N-terminal GST; dsDNA, one strand shown
# T5 sequence: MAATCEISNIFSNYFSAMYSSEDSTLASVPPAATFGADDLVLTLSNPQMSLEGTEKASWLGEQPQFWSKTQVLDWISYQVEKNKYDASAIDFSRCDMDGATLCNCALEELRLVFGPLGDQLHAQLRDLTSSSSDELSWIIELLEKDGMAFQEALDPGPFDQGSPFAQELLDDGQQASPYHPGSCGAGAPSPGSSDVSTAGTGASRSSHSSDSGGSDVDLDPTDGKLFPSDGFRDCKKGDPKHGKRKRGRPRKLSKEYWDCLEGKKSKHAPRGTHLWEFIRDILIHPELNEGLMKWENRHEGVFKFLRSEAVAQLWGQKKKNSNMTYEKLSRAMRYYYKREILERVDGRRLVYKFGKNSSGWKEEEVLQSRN
# Procedure, shortened: as §1
# [9] = target: CRX (Homo sapiens, UniProt O43186 1-299); details: protein: recombinant; tags: N-terminal GST; dsDNA, one strand shown
# Sequence of CRX (O43186 whole entry): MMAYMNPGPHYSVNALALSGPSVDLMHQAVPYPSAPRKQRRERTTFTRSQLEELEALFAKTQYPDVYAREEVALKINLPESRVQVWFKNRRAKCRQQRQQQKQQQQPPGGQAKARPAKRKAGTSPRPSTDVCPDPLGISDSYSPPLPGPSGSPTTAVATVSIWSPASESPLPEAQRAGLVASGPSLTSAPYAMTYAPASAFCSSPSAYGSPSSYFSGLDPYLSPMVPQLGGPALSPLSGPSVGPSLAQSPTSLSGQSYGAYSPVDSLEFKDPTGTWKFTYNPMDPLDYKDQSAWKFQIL
# Procedure, shortened: as §1
# [10] = target: ETV1 (Homo sapiens, UniProt P50549 1-477); details: protein: recombinant; tags: N-terminal GST; dsDNA, one strand shown
# Sequence of ETV1 (P50549 whole entry): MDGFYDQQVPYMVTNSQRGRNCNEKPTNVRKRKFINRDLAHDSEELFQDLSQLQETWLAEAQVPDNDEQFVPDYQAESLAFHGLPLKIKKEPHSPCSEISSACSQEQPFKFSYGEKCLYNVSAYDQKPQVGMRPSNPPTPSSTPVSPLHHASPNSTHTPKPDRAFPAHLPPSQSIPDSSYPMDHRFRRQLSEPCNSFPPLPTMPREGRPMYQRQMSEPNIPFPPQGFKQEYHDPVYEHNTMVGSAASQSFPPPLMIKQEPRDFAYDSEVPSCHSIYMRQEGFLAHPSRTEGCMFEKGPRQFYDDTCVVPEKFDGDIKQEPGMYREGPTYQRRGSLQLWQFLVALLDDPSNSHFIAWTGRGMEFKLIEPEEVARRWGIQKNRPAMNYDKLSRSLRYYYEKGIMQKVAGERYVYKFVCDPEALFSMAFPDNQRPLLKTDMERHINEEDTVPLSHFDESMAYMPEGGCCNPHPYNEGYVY
# Procedure, shortened: as §1
# [11] = target: T6, ERF (Homo sapiens, UniProt P50548 1-548); details: protein: recombinant; tags: N-terminal GST; dsDNA, one strand shown
# T6 sequence: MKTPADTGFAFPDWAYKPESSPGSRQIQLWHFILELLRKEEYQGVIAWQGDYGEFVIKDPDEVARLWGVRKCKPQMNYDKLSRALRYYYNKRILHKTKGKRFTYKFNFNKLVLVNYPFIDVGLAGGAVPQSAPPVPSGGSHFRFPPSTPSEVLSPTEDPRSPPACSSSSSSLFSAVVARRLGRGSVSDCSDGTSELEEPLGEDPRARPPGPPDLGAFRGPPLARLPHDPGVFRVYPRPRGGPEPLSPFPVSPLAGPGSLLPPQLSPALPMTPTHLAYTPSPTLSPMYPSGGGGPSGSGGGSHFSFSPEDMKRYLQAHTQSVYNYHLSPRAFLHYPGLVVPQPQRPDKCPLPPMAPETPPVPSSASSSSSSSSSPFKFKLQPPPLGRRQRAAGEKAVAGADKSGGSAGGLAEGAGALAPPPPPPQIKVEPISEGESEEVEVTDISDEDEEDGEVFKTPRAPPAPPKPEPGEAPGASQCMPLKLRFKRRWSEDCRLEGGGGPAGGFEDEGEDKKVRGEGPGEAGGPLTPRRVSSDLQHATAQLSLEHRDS
# Procedure, shortened: as §1
# [12] = target: T7, ETV3L (Homo sapiens, UniProt Q6ZN32 1-361); details: protein: recombinant; tags: N-terminal GST; dsDNA, one strand shown
# T7 sequence: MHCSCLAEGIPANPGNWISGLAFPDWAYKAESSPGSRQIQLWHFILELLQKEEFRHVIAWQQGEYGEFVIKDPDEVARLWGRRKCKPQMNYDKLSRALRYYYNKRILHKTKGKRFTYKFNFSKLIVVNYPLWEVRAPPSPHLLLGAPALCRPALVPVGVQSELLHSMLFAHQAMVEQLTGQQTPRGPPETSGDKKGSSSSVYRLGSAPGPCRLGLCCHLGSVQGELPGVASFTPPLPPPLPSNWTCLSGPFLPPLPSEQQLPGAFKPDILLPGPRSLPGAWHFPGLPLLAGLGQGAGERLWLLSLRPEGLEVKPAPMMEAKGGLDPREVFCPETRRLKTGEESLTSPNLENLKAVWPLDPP
# Procedure, shortened: as §1
# [13] = target: T8, ETS2 (Homo sapiens, UniProt P15036 1-469); details: protein: recombinant; tags: N-terminal GST; dsDNA, one strand shown
# T8 sequence: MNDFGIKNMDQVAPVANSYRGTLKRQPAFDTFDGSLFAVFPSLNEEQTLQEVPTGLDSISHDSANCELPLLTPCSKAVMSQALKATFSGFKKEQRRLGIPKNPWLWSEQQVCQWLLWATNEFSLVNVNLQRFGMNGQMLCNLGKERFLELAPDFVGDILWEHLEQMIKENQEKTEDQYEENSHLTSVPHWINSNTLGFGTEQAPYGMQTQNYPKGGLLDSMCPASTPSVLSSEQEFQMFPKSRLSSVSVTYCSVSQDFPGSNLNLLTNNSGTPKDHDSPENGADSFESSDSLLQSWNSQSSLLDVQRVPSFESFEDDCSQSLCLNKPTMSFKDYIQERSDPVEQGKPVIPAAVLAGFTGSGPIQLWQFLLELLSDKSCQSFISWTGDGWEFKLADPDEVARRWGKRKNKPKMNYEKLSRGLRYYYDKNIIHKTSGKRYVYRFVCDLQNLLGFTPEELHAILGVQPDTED
# Procedure, shortened: as §1
# [14] = target: T9, SPDEF (Homo sapiens, UniProt O95238 1-335); details: protein: recombinant; tags: N-terminal GST; dsDNA, one strand shown
# T9 sequence: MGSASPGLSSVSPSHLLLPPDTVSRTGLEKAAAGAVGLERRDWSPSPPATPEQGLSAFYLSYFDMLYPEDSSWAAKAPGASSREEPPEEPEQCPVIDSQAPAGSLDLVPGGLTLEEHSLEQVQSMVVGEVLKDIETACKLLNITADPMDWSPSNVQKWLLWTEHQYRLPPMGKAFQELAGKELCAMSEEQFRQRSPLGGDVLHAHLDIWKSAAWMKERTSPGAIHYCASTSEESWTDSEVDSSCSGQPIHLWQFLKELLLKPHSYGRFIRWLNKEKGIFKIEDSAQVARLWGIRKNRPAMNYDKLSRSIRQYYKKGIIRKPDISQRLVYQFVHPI
# Procedure, shortened: as §1
# [15] = target: T10, ETV7 (Homo sapiens, UniProt Q9Y603 1-341); details: protein: recombinant; tags: N-terminal GST; dsDNA, one strand shown
# T10 sequence: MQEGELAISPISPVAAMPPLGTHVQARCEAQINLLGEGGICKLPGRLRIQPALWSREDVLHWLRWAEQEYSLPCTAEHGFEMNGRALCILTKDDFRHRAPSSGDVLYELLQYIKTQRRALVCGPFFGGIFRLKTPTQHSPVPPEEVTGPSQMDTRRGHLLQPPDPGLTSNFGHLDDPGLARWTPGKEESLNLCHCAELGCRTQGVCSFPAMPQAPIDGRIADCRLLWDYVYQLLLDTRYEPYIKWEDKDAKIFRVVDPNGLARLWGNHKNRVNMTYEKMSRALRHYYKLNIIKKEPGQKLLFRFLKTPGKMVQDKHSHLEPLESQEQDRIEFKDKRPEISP
# Procedure, shortened: as §1
# [16] = target: T11, ELF5 (Homo sapiens, UniProt Q9UKW6-2 1-255); details: protein: recombinant; tags: N-terminal GST; dsDNA, one strand shown
# T11 sequence: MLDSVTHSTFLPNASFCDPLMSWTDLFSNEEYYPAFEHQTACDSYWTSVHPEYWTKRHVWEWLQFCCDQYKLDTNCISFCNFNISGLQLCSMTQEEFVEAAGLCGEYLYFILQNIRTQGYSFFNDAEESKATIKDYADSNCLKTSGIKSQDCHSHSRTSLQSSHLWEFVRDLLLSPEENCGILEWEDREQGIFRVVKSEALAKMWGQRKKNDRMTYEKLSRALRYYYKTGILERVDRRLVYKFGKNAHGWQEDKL
# Procedure, shortened: as §1
# [17] = target: T12, ETV3 (Homo sapiens, UniProt P41162-2 1-143); details: protein: recombinant; tags: N-terminal GST; dsDNA, one strand shown
# T12 sequence: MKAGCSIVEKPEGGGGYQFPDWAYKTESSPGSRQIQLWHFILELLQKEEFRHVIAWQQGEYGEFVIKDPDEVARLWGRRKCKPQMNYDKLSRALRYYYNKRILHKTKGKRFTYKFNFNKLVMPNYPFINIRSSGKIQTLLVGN
# Procedure, shortened: as §1
# [18] = target: ETV6 (Homo sapiens, UniProt P41212 1-452); details: protein: recombinant; tags: N-terminal GST; dsDNA, one strand shown
# Sequence of ETV6 (P41212 whole entry): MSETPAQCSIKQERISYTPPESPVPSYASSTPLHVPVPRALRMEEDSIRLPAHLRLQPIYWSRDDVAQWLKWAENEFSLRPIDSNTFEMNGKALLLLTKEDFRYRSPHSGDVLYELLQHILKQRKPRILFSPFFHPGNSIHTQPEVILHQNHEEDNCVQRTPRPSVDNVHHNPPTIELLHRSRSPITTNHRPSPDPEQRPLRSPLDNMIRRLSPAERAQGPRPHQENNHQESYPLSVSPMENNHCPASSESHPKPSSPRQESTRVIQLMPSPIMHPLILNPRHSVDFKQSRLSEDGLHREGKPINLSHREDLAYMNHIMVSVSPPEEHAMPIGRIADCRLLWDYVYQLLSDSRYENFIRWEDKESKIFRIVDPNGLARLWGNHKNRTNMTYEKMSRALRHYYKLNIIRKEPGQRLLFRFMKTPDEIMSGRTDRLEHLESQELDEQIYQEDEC
# Procedure, shortened: as §1
sequence,measurement,setting,value
TACTTA,binding signal,[1],"1.12 fold enrichment (6-mer frequency, TF over GST control)"
same,binding signal,[2],"1.17 fold enrichment (6-mer frequency, TF over GST control)"
same,binding signal,[3],"1.7 fold enrichment (6-mer frequency, TF over GST control)"
same,binding signal,[4],"1.12 fold enrichment (6-mer frequency, TF over GST control)"
same,binding signal,[5],"1.21 fold enrichment (6-mer frequency, TF over GST control)"
same,binding signal,[6],"1.25 fold enrichment (6-mer frequency, TF over GST control)"
same,binding signal,[7],"1.16 fold enrichment (6-mer frequency, TF over GST control)"
same,binding signal,[8],"1.33 fold enrichment (6-mer frequency, TF over GST control)"
same,binding signal,[9],"2.6 fold enrichment (6-mer frequency, TF over GST control)"
same,binding signal,[10],"1.24 fold enrichment (6-mer frequency, TF over GST control)"
same,binding signal,[11],"1.29 fold enrichment (6-mer frequency, TF over GST control)"
same,binding signal,[12],"1.2 fold enrichment (6-mer frequency, TF over GST control)"
same,binding signal,[13],"1.25 fold enrichment (6-mer frequency, TF over GST control)"
same,binding signal,[14],"1.14 fold enrichment (6-mer frequency, TF over GST control)"
same,binding signal,[15],"1.21 fold enrichment (6-mer frequency, TF over GST control)"
same,binding signal,[16],"1.14 fold enrichment (6-mer frequency, TF over GST control)"
same,binding signal,[17],"1.17 fold enrichment (6-mer frequency, TF over GST control)"
same,binding signal,[18],"1.28 fold enrichment (6-mer frequency, TF over GST control)"
